Experimental data as given in PubChem BioAssay AID1508636 (National Center for Advancing Translational Sciences (NCATS), 2021).
Records with an inconclusive call do not appear. A call without a number means that no potency is given here. Active and inactive are the calls of the source. The call rests on the fitted dose curve; in most records, active means well fitted inhibition curve with a large enough effect; inconclusive means small, poorly fitted or top-dose-only effect; inactive means flat fitted curve, though single readings scatter. *1 amine or outer side, *2 acyl side, *3 side chain or, on linkers, in order; H or OH if unused. Where a SMILES comes first, the peptide text is derived from it. [ ]: non-standard residue; d: D form. X1 = O=C([C@@H](CC(O)CCl)O[*:1])[*:2]; aIle = CC[C@@H](C)[C@H](N)C(=O)O; NMeV = CN[C@H](C(=O)O)C(C)C; NMeA = CN[C@@H](C)C(=O)O; βAla = NCCC(=O)O

Target: ATP-dependent translocase ABCB1 (Homo sapiens) (UniProt P08183)
Experiment: qHTS for characterization and localization of zebrafish homologs of the human ABCB1 multidrug transporter: P-gp overexpressing MDR-19 cells
Source text: The zebrafish has emerged as a potential model to study the blood-brain barrier (BBB) given its similarities with mammalian systems. However, little information has been available with regard to homologous ATP-binding cassette transporters expressed at the zebrafish BBB. Two transporters that are highly expressed at the human BBB are P-glycoprotein (P-gp, encoded by the ABCB1 gene) and ABCG2 (encoded by the ABCG2 gene). In this study, we focus on characterization of P-gp homologs in the zebrafish, which has two genes that are homologous to human ABCB1 - abcb4 and abcb5. We generated stably-transfected cell lines to determine their substrate specificities. […] Zebrafish abcb4 also colocalized with claudin 5 expression in brain endothelial cells.
A high-throughput screen was performed as previously described on empty vector transfected cells, P-gp-overexpressing MDR-19 cells and cells transfected with full-length zebrafish abcb4 (ZF Abcb4) or abcb5 (ZF Abcb5). Briefly, cells were plated into 1536-well plates at a density of 500 cells/well in 5 uL media. […] CellTiter-Glo reagent (Promega) was dispensed into the wells, incubated for 5 min and luminescence was read on a ViewLux instrument (Perkin-Elmer). […]

Sequence of ATP-dependent translocase ABCB1 (Homo sapiens) (P08183 whole entry, looked up): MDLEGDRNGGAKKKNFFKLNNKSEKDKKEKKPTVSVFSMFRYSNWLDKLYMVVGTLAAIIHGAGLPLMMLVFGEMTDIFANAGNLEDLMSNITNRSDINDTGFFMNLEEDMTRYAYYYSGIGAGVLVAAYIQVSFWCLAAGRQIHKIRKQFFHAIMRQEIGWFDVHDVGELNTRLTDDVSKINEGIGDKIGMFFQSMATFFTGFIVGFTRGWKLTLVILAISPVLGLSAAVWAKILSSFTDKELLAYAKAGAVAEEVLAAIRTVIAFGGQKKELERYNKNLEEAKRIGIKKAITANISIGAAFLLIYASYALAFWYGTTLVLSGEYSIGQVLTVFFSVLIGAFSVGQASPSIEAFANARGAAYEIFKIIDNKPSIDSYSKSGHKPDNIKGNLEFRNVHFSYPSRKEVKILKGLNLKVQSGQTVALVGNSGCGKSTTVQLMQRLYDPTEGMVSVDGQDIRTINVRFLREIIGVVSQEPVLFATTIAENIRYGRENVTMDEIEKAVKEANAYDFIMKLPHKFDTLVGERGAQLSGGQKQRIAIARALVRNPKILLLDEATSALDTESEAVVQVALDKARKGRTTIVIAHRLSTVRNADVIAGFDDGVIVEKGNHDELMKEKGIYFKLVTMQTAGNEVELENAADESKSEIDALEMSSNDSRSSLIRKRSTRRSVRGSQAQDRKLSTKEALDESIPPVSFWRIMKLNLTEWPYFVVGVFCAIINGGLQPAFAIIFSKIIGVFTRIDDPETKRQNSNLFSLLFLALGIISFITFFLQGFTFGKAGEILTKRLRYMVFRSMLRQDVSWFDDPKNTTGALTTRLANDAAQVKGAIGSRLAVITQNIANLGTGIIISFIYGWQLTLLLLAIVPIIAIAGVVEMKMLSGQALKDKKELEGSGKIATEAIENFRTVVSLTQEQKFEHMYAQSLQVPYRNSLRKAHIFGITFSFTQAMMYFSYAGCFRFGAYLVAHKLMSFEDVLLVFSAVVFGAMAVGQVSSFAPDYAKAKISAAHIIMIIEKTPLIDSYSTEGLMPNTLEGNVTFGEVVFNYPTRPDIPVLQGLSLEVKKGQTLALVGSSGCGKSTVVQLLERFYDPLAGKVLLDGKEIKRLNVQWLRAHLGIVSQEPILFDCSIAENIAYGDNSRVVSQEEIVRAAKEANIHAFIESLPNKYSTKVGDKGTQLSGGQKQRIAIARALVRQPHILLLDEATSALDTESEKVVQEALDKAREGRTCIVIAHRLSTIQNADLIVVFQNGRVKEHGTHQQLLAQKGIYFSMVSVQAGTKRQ

CC[C@@H](C)[C@@H]1NC(=O)[C@@H]2CCCN2C(=O)[C@@H](CC(O)CCl)OC(=O)CCNC(=O)[C@H](C)N(C)C(=O)[C@H](C(C)C)N(C)C1=O (some centres not stated) (cyclo([NMeA][βAla][X1]P[aIle][NMeV]))
Potency: inactive

C[C@@H]1[C@@H](CC(C[C@H]2O[C@@H]3O[C@]4(C)CC[C@@H]5[C@H](C)CC[C@@H]([C@H]2C)[C@@]35OO4)C[S+](=O)([O-])c2ccc(COC(=O)N(C)C)cc2)O[C@@H]2O[C@]3(C)CC[C@H]4[C@H](C)CC[C@@H]1[C@@]24OO3 (some centres not stated)
Potency: 1320 nM (active)
